Only some compounds are listed: those with a hit (about 19% of all), similar ones and a draw of the others.
Shiga toxin inh = A qHTS for Small Molecule Inhibitors of Shiga Toxin | Vero cells, Shiga toxin protein synthesis inhibition reporter | inhibition, % at 38.7 µM | 9.2% of 290,000 active | AID 2315, 2010; in the data active means inhibition mostly above about 28%, no sharp cut-off; inactive means mostly below about 43%; further: 0% is about no effect
SARS PLpro yeast = qHTS of Yeast-based Assay for SARS-CoV PLP; 0.19% of 330,000 active; Potency, µM (doses to about 32.9 µM), without a hit: at the top dose activity, positive = growth rescue, hits mostly activators; S. cerevisiae expressing SARS-CoV PLpro, growth rescue; AID 485353, 2010; calls by dose curve; further: potency means the concentration at half of the fitted maximal effect; 0% is about no effect; nearly all actives have a fitted effect of over 55% in size
Pf growth 48h = Primary qHTS for delayed death inhibitors of the malarial parasite plastid, 48 hour incubation. Potency, µM (series often up to 28.7 µM), without a hit: at the top dose activity change, negative = inhibition, usual class: inhibitors. AID 504832, 2011. P. falciparum luciferase growth in erythrocytes, 48 h. 5.9% of 310,000 active; further: potency means the concentration at half of the fitted maximal effect; on the % scale 0 is the no-effect control and ±100 the full control effect
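Luminescence readout; reporter = integrated firefly luciferase in P. falciparum. RBC culture at 2% hematocrit, 0.1% parasitemia final, 37 C/5% CO2; decreased signal taken as growth inhibition.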
Pf growth 96h = Primary qHTS for delayed death inhibitors of the malarial parasite plastid, 96 hour incubation; P. falciparum luciferase reporter growth, 96 h; 6.9% of 320,000 active; Potency, µM (doses to about 28.7 µM), without a hit: top-dose activity change, negative = inhibition, hits mostly inhibitors; further: potency means the concentration at half of the fitted maximal effect; on the % scale 0 is the no-effect control and ±100 the full control effect
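P. falciparum expressing integrated firefly luciferase, in erythrocytes at 2% hematocrit, 0.05% parasitemia, incubated with compounds 96 h at 37 C, 5% CO2. Growth inhibition read as loss of luminescence; two-generation exposure targets delayed-death apicoplast inhibitors.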
Cycloheximide cs = Cycloheximide Counterscreen for Small Molecule Inhibitors of Shiga Toxin. cell reporter, cycloheximide protein synthesis inhibition counterscreen. max response, %. 12% of 300,000 active. AID 2314, 2010; in the data active means max response mostly above about 13%, no sharp cut-off; inactive means mostly below about 14%; further: read at 38.3 µM for the half of the compounds with a filed dose; 0% is about no effect
AMA1-RON2 inh = qHTS for Inhibitors of AMA1-RON; Towards Development of Antimalarial Drug Lead: Primary Screen; 0.2% of 360,000 active; AlphaScreen AMA1-biotinylated RON2 peptide binding; Potency, µM (series often up to 58.2 µM), for inactives: at the highest dose activity change, negative = inhibition, hits mostly inhibitors;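 further: potency means the concentration at half of the fitted maximal effect; 0% = vehicle wells and -100% = peptide control; nearly all actives have a fitted effect of over 45% in size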
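AMA1 (3D7) with his tag at 25 nM final met compounds first, then biotinylated RON2 peptide at 25 nM; detection used donor plus acceptor beads, 10 µg/mL apiece, read by AlphaScreen after 30 min at room temperature.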
An asterisk follows results filed as active; ? = inconclusive; / = no result shown; [ ] = remark or other dose. Unless noted, the call rests on the fitted dose curve; in most records, active means well fitted curve in the direction sought with a large enough effect; inconclusive means small, poorly fitted or top-dose-only effect, or another doubt; inactive means no such curve, though single readings can be large; an effect the other way counts as inactive or inconclusive.

SMILES | Shiga toxin inh | SARS PLpro yeast | Pf growth 48h | Pf growth 96h | Cycloheximide cs | AMA1-RON2 inh
C=CCOc1ccccc1CN(C(=O)CCl)c1ccc2c(c1)OCO2 | 49* | 4% | ? | 12µM* | 17* | -15%
CN(CC(=O)Nc1ccc(F)cc1)CC(=O)NC1CCCCC1 | / | 15% | ? | -15% | / | 3%
CC(C)c1ccc(Nc2ncccc2C(=O)O)cc1 | 15 | -2% | 119% | 20% | 43* | 27%
COc1ccc(/C(C)=N/NC(=O)CNC(=O)C(c2ccccc2)c2ccccc2)c(OC)c1 | -13 | -4% | -9% | -18% | -1 | 33%
N=c1n(CCO)c2ccccc2n1CCOc1ccccc1 | -13 | 1% | -10% | ? | -3 | 12%
O=C(O)c1cccc(N2CCCC2)c1 | 22 | 3% | 6% | 9.3µM* | -3 | -7%
COc1ccc(NC(=O)c2ccc(Cl)nc2)cc1S(=O)(=O)N1CCOCC1 | / | 0% | ? | 12µM* | / | -3%
CN(C)c1ccc(NC(=O)Cn2cc3c(n2)CCCC3)cc1 | 72* | 0% | ? | ? | 56* | ?
Cn1nnc2cc(NC(=O)Nc3cccc(C(F)(F)F)c3)ccc21 | 18 | 14% | / | 0% | 1 | 1%
Cc1noc(/C=C/c2ccco2)c1S(=O)(=O)N1CCC(C(=O)NCc2ccco2)CC1 | -7 | 2% | 13µM* | / | 0 | -8%
CCNc1nc(NCC)n2c(SCC(=O)Nc3ccccc3C(F)(F)F)nnc2n1 | / | 8% | ? | ? | / | -3%
COc1ccccc1/C=C/C(=O)NCCc1ccccn1 | 88* | 11% | 115% | 0% | 55* | 5%
C/C(Cl)=C\Cn1c(O)c(N=NC(N)=S)c2cc(Br)ccc21 | 17 | -4% | 10µM* | ? | -2 | 43%
CC[C@H](C)[C@H](NC(=O)[C@@H]1CCCN1C(=O)[C@H](C)NC(=O)[C@H](CC(N)=O)NC(=O)[C@@H]1CCCN1C(=O)[C@@H]1CCCN1C(=O)[C@H](CCCN=C(N)N)NC(=O)[C@H](Cc1ccc(O)cc1)NC(=O)[C@H](C)NC(=O)[C@@H]1CCCN1C(=O)[C@@H]1CCCN1C(=O)[C@@H](N)[C@@H](C)O)C(=O)N[C@@H](CC(C)C)C(=O)O | -6 | / | / | / | -2 | /
COc1ccc(C(=O)c2ccc(N(C)C)cc2)c2ccccc12 | -4 | -2% | -20% | 9% | 1 | -24%
O=C1CSC(c2ccccc2)N1c1nnc(C23CC4CC(CC(C4)C2)C3)s1 (stereo not drawn) | -17 | 0% | ? | / | -2 | /
Cn1c(Cl)cnc1C(O)c1ccccc1 (stereo not drawn) | -10 | -1% | 8% | 6.6µM* | 8 | 9%
CC(=O)Nc1ccc(-c2ccnc3c2CC(C(=O)Nc2cccc(C(C)=O)c2)O3)cc1 (stereo not drawn) | / | / | / | / | / | 3%
O=C(Nc1ccccc1N1CCN(C(=O)c2ccc(Cl)cc2)CC1)c1ccc2c(c1)OCO2 | -13 | -16% | 3.7µM* | / | 6 | -8%
O=C(NCc1ccc2c(c1)CCO2)Nc1ccccc1 | 54* | -1% | ? | 135% | 61* | 0%
COc1cc(C2C(C#N)=C(N)N(c3sc4c(c3C#N)CCCC4)C3=C2C(=O)CC(C)(C)C3)cc(OC)c1OC (stereo not drawn) | -16 | 2% | ? | 12µM* | 0 | 12%
COc1cccc(OC)c1C(=O)Nc1cc(C)nn1-c1nc2ccccc2[nH]1 | 16 | 23% | 9.3µM* | 7.4µM* | 3 | 82%
O=C(Cc1ccccc1)NCC(=O)N1CCCCC1 | 2 | -2% | 17% | ? | 21 | -9%
Cc1cccc(C(=O)NNC(=O)c2ccc3ccccc3c2)c1 | / | / | / | / | / | 62%
O=C(c1cccc(C(=O)N2CCN(c3ccccc3F)CC2)c1)N1CCN(c2ccccc2F)CC1 | -2 | 3% | 13µM* | 0% | 2 | 31%
CCOC(=O)c1c(NC(=O)COC(=O)C2CC2C)sc(C)c1C (stereo not drawn) | -4 | -6% | 4% | 21% | -5 | -7%
O=C(NCCc1ccc(Cl)cc1)c1ccc2nc(N3CCOCC3)sc2c1 | -5 | 3% | 17% | ? | -1 | 1%
COc1ccccc1-c1c(C)nn2c(N3CCC(C)CC3)cc(C)nc12 | -6 | 0% | ? | ? | -1 | 7%
Cc1cnc(CN2CCc3c([nH]c4ccccc34)C2C2CCCCC2)[nH]1 (stereo not drawn) | -13 | 1% | -2% | ? | -5 | 9%
Cc1cc2oc(=O)cc(CN3CCC(C)CC3)c2cc1C | 24 | 0% | ? | ? | 20* | -12%

Screening results from PubChem BioAssay.
